Compound activity (PubChem)
Only some compounds are listed: those with a hit (about 4% of all), similar ones and a draw of the others.
tim23-1 inh: inhibits growth of tim23-1 mutant yeast; S. cerevisiae tim23-1 growth, BacTiter-Glo luminescence, 24 h; inhibition, % at 20 µM; hit rate 1.3% among 330,000; AID 463212;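 active = growth inhibition of the mutant yeast at or above 50%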;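 also: temperature-sensitive mutant grown at 25 °C; plate controls were DMSO-treated mutant yeast for no effect and medium wells lacking yeast for full effect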
NALP3 yeast inh: NALP3 inhibition in yeast; Yeast reconstituted NLRP3/ASC/caspase-1, beta-gal luminescence, 24 h; hit rate 0.39% among 330,000; inhibition, % at 10 µM;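 active = inhibition of 50% or more; inactive = inhibition below 50%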;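 also: plate controls were induced DMSO wells for no effect and uninduced yeast grown without galactose for full effect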
NALP1 yeast inh: blocks the NALP1 inflammasome reconstituted in yeast; S. cerevisiae NALP1/ASC/caspase-1 growth, X-gal OD620, 72 h; inhibition, % at 10 µM; hit rate 0.61% among 280,000; AID 2071; in the data active = inhibition mostly above about 24%, no sharp cut-off; inactive = mostly below about 32%
TIM10 inh: inhibits growth of TIM10 yeast strain; AID 463195; S. cerevisiae TIM10 strain growth, BacTiter-Glo luminescence, 24 h; inhibition, % at 10 µM; hit rate 1.4% among 330,000;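 active = inhibition of 40% or more at the single tested concentration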;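 also: wild-type TIM10 isogenic control strain grown at permissive 25 °C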
tim10-1 inh: growth inhibitors of tim10-1 mutant yeast; inhibition, % at 20 µM; AID 463190; hit rate 2.2% among 330,000; S. cerevisiae tim10-1 ts strain growth, BacTiter-Glo, 24 h;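 active = inhibition of at least 40%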;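 also: mutant grown at 25 °C; 0% = DMSO wells with yeast and 100% = wells holding no yeast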
tim10 confirm: confirmation of TIM10 yeast growth inhibitors | AID 463215 | shares compounds with TIM10 inh | hit rate 63% among 4,600 | S. cerevisiae tim10 strain growth, BacTiter-Glo luminescence, 24 h | inhibition, % at 10 µM;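 active = inhibition of yeast growth at or above a set limit in either of two replicates at 10 µM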;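 also: this counterscreen used the strain with wild-type TIM10; 0% = yeast with DMSO and 100% = medium wells lacking yeast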
The depositor's hits bear a star; . = no result shown.

SMILES | tim23-1 inh | NALP3 yeast inh | NALP1 yeast inh | TIM10 inh | tim10-1 inh | tim10 confirm
S=c1nc[nH]c2c1cnn2-c1ccccc1 | 23 | 25 | 1 | -9 | 7 | .
CC(=O)c1ccccc1N(C(=O)c1ccco1)C(C(=O)NC1CCCC1)c1ccc(N2CCOCC2)cc1 (centres undefined) | 9 | -1 | 5 | 16 | 10 | .
O=C(c1ccccc1)c1cccc(NC(=O)c2ccco2)c1 | 42 | 37 | 2 | 53* | 36 | 60*
C[C@H]1O[C@H](O[C@H]2[C@H](O)[C@@H](O)[C@@H](O[C@H]3[C@H](O)[C@@H](O)C(O)O[C@@H]3CO)O[C@@H]2CO)[C@H](O)[C@@H](O)[C@@H]1N[C@H]1C=C(CO)[C@@H](O)[C@H](O)[C@H]1O (some centres undefined) | -15 | 14 | -4 | 3 | -9 | .
CC1=C/C(=N\NC(=S)NCCc2ccccc2)CC(C)(C)C1 | 43 | 38 | -8 | 43* | 33 | 17
COc1ccccc1C(O)P(=O)(OCC(C)C)c1ccc(N(C)C)cc1 (centres undefined) | 14 | -4 | -22 | 26 | 10 | .
O=C(N/N=C/c1ccccn1)c1cc(-c2ccc(Cl)cc2)nc2ccccc12 | 42 | 16 | 4 | 47* | 19 | 50*
Cc1ccc(-c2n[nH]c(=S)n2/N=C/c2cccs2)cc1 | 42 | 32 | 36 | 52* | 30 | -22
O=[N+]([O-])c1cc([N+](=O)[O-])c(Oc2cc(F)ccc2F)cc1NN1CCCCC1 | 11 | 7 | 15 | 2 | -4 | .
CC(=O)Nc1ccc(/C=C(\C#N)C(=O)NC2CCCCC2C)cc1 (centres undefined) | 47 | 16 | 6 | 68* | 38 | 45*
CC(=O)C(Sc1nc(NC(C)(C)C)nc(N(C)C)n1)C(C)=O | 27 | 16 | -12 | 44* | 29 | 12
CC(C)(C)OC(=O)NCCCCCNC(=O)c1nc[nH]c1C(=O)NCCCCCNC(=O)OC(C)(C)C | -6 | 14 | . | 5 | 7 | .
CC(=O)c1c(C(C)=O)c(C)n(NC(=O)c2cccnc2)c1C | 14 | 17 | 10 | 89* | 9 | 7
CC(=O)c1ccc(NC(=S)Nc2ccc(Br)c(Cl)c2)cc1 | 44 | 3 | 3 | 42* | 37 | 24
COCCCNC(=S)N/N=C/c1ccc2ccccc2c1 | 35 | -14 | -7 | 41* | 16 | 37*
COc1ccccc1OCCCCN1CCN(c2ccccc2OC)CC1 | 2 | 1 | 47 | -2 | 6 | .
Cc1[nH]n(-c2ccc(C(=O)O)cc2)c(=O)c1CCO | . | . | 15 | . | . | .
CC(=O)N1N=C(c2cccs2)CC1c1cc2cc(C)ccc2nc1Cl (centres undefined) | -23 | 24 | . | -23 | -29 | .
CC(C)(C)c1cc(NCCCn2ccnc2)n2ncc(-c3ccc(Cl)cc3)c2n1 | 21 | 19 | 14 | 60* | 35 | 60*
CCN(CC)c1ccc(/C=N/NC(=S)NCc2ccccc2)cc1 | 5 | 12 | 13 | 44* | 34 | -1
FC(F)(F)c1nnc(-c2ccccc2)nc1Sc1ccccc1 | 43 | 32 | 17 | 45* | 36 | 22
O=C(CNC(=O)c1ccc(Cl)cc1Cl)OCn1nnc2ccccc2c1=O | 20 | -4 | . | -5 | 16 | .
O=[N+]([O-])c1ccc(O)c(/C=N/n2cnc3ccccc32)c1 | 37 | 27 | 37 | 41* | 29 | 66*
O=C(NCc1ccc(Cl)cc1)C1CCCN1C(=O)Nc1ccccc1 (centres undefined) | -10 | 14 | -14 | -11 | 0 | .
O=C(NCCc1ccccc1)c1ccc(S(=O)(=O)N2CCCC2)cc1 | 23 | 15 | . | 62* | 19 | 3
SMILES | tim23-1 inh | NALP3 yeast inh | NALP1 yeast inh | TIM10 inh | tim10-1 inh | tim10 confirm
O=c1ccc(-c2ccc(S(=O)(=O)NCC3CCN(Cc4ccccc4F)CC3)s2)n[nH]1 | 2 | -5 | 2 | 1 | -7 | .
CCCCn1c(N)c(N(Cc2ccccc2OC)C(=O)c2cc(=O)[nH]c3ccccc23)c(=O)[nH]c1=O | -4 | 18 | . | -6 | 20 | .
CCOC(=O)C1CCCN(S(=O)(=O)c2ccc3c(c2)CC(C)N3C(=O)C2CC2)C1 (centres undefined) | 27 | 8 | 10 | 27 | 27 | .
O=C1CCCC/C=C\C[C@H](CC(=O)N(CCO)Cc2ccccc2)C(=O)NCCO1 | 4 | 18 | . | -2 | 1 | .
COc1ccc(N2C(=O)C3C4c5ccccc5C(C=Nc5ccc(C)cc5C)(c5ccccc54)C3C2=O)cc1 (centres undefined) | 46 | 38 | . | 53* | 34 | 45*
COc1ccc(Br)cc1CNC(=O)Nc1cccs1 | 13 | 8 | 1 | 51* | 29 | 39*
COC(=O)c1cn(-c2ccccc2)nc1-c1ccccc1 | 21 | 30 | 0 | 11 | 11 | .
